Each structure is given as a SMILES string. Out of some 1,100 compounds screened, about 760 (69%) were called active. The rule behind the calls is not given here. So high a share suggests a set chosen from earlier hits. The list shows a part of the results.

This test can be described thus: M. tuberculosis growth inhibition, HTS (AID 1259417).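 Note: bacteria grown with compound for 5 days at 37 °C.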 The note with it: stronger effect = higher value, concentration not given here.
The mark [1] stands for this setting: M. tuberculosis DsRed fluorescence growth inhibition.
Where [2] appears, read: M. tuberculosis growth inhibition.

The term inhibition denotes the relative decrease from the control value, in per cent. Turning to `N#Cc1c(SCC(N)=O)nsc1SCc1ccccc1Cl`, the inhibition by setting is: under setting [1], 20.8% (active); under setting [2], 61.7%.

With `COC(=O)CSc1nc(N)c2c3c(sc2n1)CCCC3`, the inhibition reads like this: under setting [1], 44.7% (active); under setting [2], 75%.

`CCOC(=O)COc1ccc2c(=O)c(-c3ccccc3Cl)c(C)oc2c1C`: the inhibition runs as follows: under setting [1], 41.3% (active); under setting [2], 87.5%.

Consider `C=CCc1cc(Cl)ccc1OCCCCn1ccnc1`, for which the inhibition under setting [1] was 100% (active) and the inhibition under setting [2] worked out at 100%.

Take `Clc1cc(Br)ccc1OCCCCn1ccnc1`: the inhibition by setting is: under setting [1], 99.4% (active); under setting [2], 99.4%.

`O=C(c1cccc(Cl)c1)N1N=C(c2ccc(Cl)cc2)CC1(O)C(F)(F)F` (centres undefined): the inhibition was 7.75% (inactive) under setting [1] and 23.1% under setting [2].

Consider `Cc1coc2c1C(=O)C(=O)c1c-2ccc2c1CCCC2(C)C`, for which the inhibition under setting [1] is 96.6% (active) and the inhibition under setting [2] was determined as 98.4%.

For `O=c1cc(-c2c(F)c(F)c(F)c(F)c2F)oc2ccccc12`, the inhibition under setting [1] is 99.2% (active) and the inhibition under setting [2] worked out at 96.4%.

With `Cc1c(Cl)ccc(OCCCN2CCCC(C)C2)c1C` (centres undefined), the inhibition is 99.2% (active) under setting [1] and 92.6% under setting [2].

For the compound `O=C(Oc1ccccc1)c1cccc2cccnc12`, the inhibition runs as follows: under setting [1], 99.7% (active); under setting [2], 101%.

For `O=C(CC(SCc1ccco1)c1cccc([N+](=O)[O-])c1)c1ccco1` (centres undefined), the inhibition is, setting by setting: under setting [1], 96.9% (active); under setting [2], 97.7%.

Regarding `COc1ccc(C(=O)Nc2cc(OC)c(NC(=O)c3ccco3)cc2OC)cc1`, the inhibition under setting [1] was 0.929% (inactive) and the inhibition under setting [2] is -7.24%.

Turning to `Cc1ccc(C)c(-c2nnc(NC(=O)C(C)C)o2)c1`, the inhibition under setting [1] is 67% (active) and the inhibition under setting [2] came out at 78.6%.

With `COc1ccc(NC(=O)CC23CC4CC(CC(C4)C2)C3)cc1Cl`, the inhibition is 97.4% (active) under setting [1] and 86.9% under setting [2].

On to `COc1cc2c(cc1NC(=O)Nc1ccc(Cl)cc1)oc1ccccc12`, for which the inhibition under setting [1] is 0.315% (inactive) and the inhibition under setting [2] is -15.8%.

For `FC(F)(F)c1cccc(-n2cc(-c3ccccc3)c3c(NCc4cccnc4)ncnc32)c1`, the inhibition reads like this: under setting [1], 4.11% (inactive); under setting [2], -14%.

Turning to `CNC(=O)c1c(NC(=O)c2cccc(C)c2)sc2c1CCC2`, the inhibition is 9.53% (inactive) under setting [1] and -24.5% under setting [2].

As to `Cc1ccc(C(=O)NCCC2=CCCCC2)cc1I`, the inhibition is, setting by setting: under setting [1], 81.3% (active); under setting [2], 52.7%.

In the case of `CC(Oc1ccc(C(=O)NCCc2ccccc2)cc1)C(=O)OCc1ccccc1` (centres undefined), the inhibition is 36.1% (active) under setting [1] and 55.5% under setting [2].

For `O=C(CC12CC3CC(CC(C3)C1)C2)Nc1ccc(N2CCOCC2)c(Cl)c1`, the inhibition runs as follows: under setting [1], 33.8% (active); under setting [2], -14.8%.

As for `COc1ccc(N2CCN(Cc3nc(N)nc(Nc4ccc(C)c(Cl)c4)n3)CC2)cc1`, the inhibition is, setting by setting: under setting [1], 27.3% (active); under setting [2], 55.4%.

With `Cc1ccc(C(=O)NCCC23CC4CC(CC(C4)C2)C3)cc1`, the inhibition runs as follows: under setting [1], 100% (active); under setting [2], 97.3%.

In the case of `Cc1cc(C)c2nc(NNC(=O)c3cc4ccccc4oc3=O)sc2c1`, the inhibition reads like this: under setting [1], 46.2% (active); under setting [2], 86.5%.

Take `O=C(Oc1cccc2cccnc12)C(Cc1ccccc1)N1C(=O)C2C3CCC(C3)C2C1=O` (centres undefined): the inhibition reads like this: under setting [1], 99.8% (active); under setting [2], 101%.

Consider `COc1ccccc1OC(=O)c1sc2ccccc2c1Cl`, for which the inhibition is, setting by setting: under setting [1], 17.3% (active); under setting [2], 53%.

`CCOc1cc(CNCCO)cc(Br)c1OCc1ccc(Cl)cc1Cl`: the inhibition is 37.7% (active) under setting [1] and 41.3% under setting [2].

Consider `CCOC(=O)CSc1nc(N)c(C#N)c(CC(C)C)c1C#N`, for which the inhibition by setting is: under setting [1], -5.9% (inactive); under setting [2], -4.83%.

The record behind these values is PubChem BioAssay AID1259417 (TB Discovery Research, Infectious Disease Research Institute, 2018).
